Results filed as inconclusive are left out. Activity calls are given as the source filed them.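 How the source made its calls, unless noted: active means viability at or below 10% of carrier control in both of two separate runs; inconclusive means viability at or below 10% in only one of the two runs; inactive means the rest.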
How the values were obtained:
[1] = Her2 expression decrease, cell viability multiplex – SKBR3 breast tumor cells, AlphaScreen, ATP viability, primary screen (AID 461;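 active means Her2 level under about 52% in both replicate screens, with viability over 70% of control, limit read from the data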;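 on Her2 level: lower value means less Her2 protein in the cells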;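 on viability: percent of carrier control wells set as 100% viability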); settings: SKBR3 Her2 protein level, 18-24 h, measured here: SKBR3 viability, ATP luminescence, at 10 µM
[2] = biological target: Receptor tyrosine-protein kinase erbB-2 (Homo sapiens) (UniProt P04626); assay: as above; settings: 18-24 h, at 10 µM, stronger effect = lower value
[3] = reduced viability of SK-BR-3 breast cancer cells – cell-based, 24 h, human, pilot screen (AID 572); settings: SK-BR-3 viability, CellTiter-Glo luminescence, at 10 µM, stronger effect = lower value;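 further: compound exposure lasted between 18 and 24 h rather than exactly 24 h; 100% = carrier-treated control wells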
[4] = HUVEC growth inhibition – cell-based, human, primary screen (AID 575;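 active means viability at or below 30% in both replicate assays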;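 further: 100% = median of untreated cell wells with 0.1% DMSO on each plate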); settings: HUVEC proliferation, CellTiter-Glo luminescence, 72 h; at 10 µM; stronger effect = lower value
[5] = H69AR cell proliferation blockers – human, duplicate replicates, primary screen (AID 580;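 active means viability at or under a set limit in both replicates, limit being median viability minus 3 SD, cut at about 48% in these data, passing the limit was not always enough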;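 further: 100% = mean luminescence of untreated wells and 0% = no signal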); settings: H69AR lung tumor cells viability, ATP luminescence, 72 h; at 10 µM; stronger effect = lower value
[6] = MRP1 drug-resistance reversers in H69AR cells – cell-based, doxorubicin co-treatment, pilot screen (AID 601;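 active means viability loss from added drug above about 55%, and viability with drug at most 40%, in both replicates, limit read from the data, passing the limit was not always enough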); settings: CellTiter-Glo, 72 h, at 10 µM; for differential viability (reversal): stronger effect = higher value
[7] = yeast transport mutant growth inhibition pilot in 384-well plates, post-Golgi transport modulator project (AID 636; in the data active means inhibition above about 31%); settings: absorbance 615 nm, about 18 h, stronger effect = higher value
[8] = growth suppression of yeast trafficking mutant, preliminary HTS, modulators of trafficking downstream of Golgi apparatus project, 1536-format plate, OD 615 nm (AID 637; in the data active means inhibition above about 30%); settings: yeast transport mutant growth, absorbance 615 nm, 18 h; stronger effect = higher value
[9] = S. cerevisiae growth inhibition in permissive medium (OD615), pilot counter-assay for S. cerevisiae lifespan shortening project, permissive growth control (AID 705;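 active means growth inhibition above 25% in both replicates, a cutoff set 3 SD above the mean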); settings: OD615, 24 h, at 10 µM, stronger effect = higher value
[10] = S. cerevisiae growth inhibition in restrictive medium, OD615, pilot screen, restrictive growth control, yeast lifespan reduction project (AID 706;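 active means growth inhibition above a set limit, 3 SD over mean compound inhibition, in both replicates, cut at about 43% in these data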;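 further: modified DeaD lifespan yeast strain shifted to restrictive glucose medium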); settings: OD615, 48 h, at 10 µM, stronger effect = higher value
[11] = doxorubicin toxicity protection in MRP-1 cells – H69AR cells, CellTiter-Glo, duplicate, MRP-1 activator project, pilot screen (AID 807;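 active means viability increase at or above a cutoff of the median across tested compounds plus 3 SD, cut at about 8.5% in these data, passing the limit was not always enough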;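 further: compound pretreatment 18-22 h then 72 h combined with doxorubicin; 0% = doxorubicin alone and 100% = vehicle without doxorubicin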); settings: H69AR viability with doxorubicin, CellTiter-Glo luminescence; at 10 µM; stronger effect = higher value
[12] = viability of HCT116 without oncogenic beta-catenin – human colon tumor cells, pilot screen (AID 823;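 active means cell viability at or below a set limit in both duplicate runs, the limit being the all-compound median minus 4 SD, cut at about 23% in these data, passing the limit was not always enough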;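 further: 0% = wells killed by 20 µM Hyamine and 100% = untreated DMSO cell wells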); settings: HCT116 beta-catenin knockout viability, CellTiter-Glo, 60 h; at 10 µM; stronger effect = lower value
[13] = viability of PTEN-null HCT116 cells – cell-based, HCT116 clonal line, CellTiter-Glo, pilot screen (AID 824;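 active means viability at or below 27.92% in each of two runs, the all-compound median minus 4 SD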;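 further: 0% = 20 µM Hyamine control and 100% = vehicle cell control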); settings: HCT116 PTEN-deleted viability, 60 h, at 10 µM, stronger effect = lower value
[14] = RAM pathway blockade in budding yeast – dse1pr::URA3 reporter, 5-FOA selection, pilot screen (AID 869;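 active means inhibition over a set limit, the all-compound mean plus 3 SD, in both replicate runs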;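 further: 0% = DMSO wells with no growth and 100% = 10 µM 1-NA-PP1 with full growth; RAM network block rescues cells from 5-FOA so hits raise OD615 growth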); settings: S. cerevisiae dse1pr::URA3 5-FOA growth, OD615, 2 d; at 10 µM; stronger effect = higher value; strain carries analog-sensitive mutant Cbk1 kinase
[15] = RAM signaling pathway blockade in yeast – S. cerevisiae, Pdr1DBD-CYC8 efflux-inhibited sensitized strain, primary screen (AID 1298;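 active means RAM network inhibition above 8.4% in each of two replicates, 3 SD over the compound average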;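 further: 0% = DMSO untreated cells without growth and 100% = 10 µM 1-NA-PP1 full growth; higher means more yeast growth rescued from 5-FOA killing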); settings: S. cerevisiae cbk1-as DSE1-URA3 strain, 5-FOA growth OD615, 2 d; at 50 µM; stronger effect = higher value
[16] = H69AR cells + 2 uM doxorubicin, measured here: viability with 2 uM doxorubicin, stronger effect = lower value
[17] = H69AR cells, compound alone cytotoxicity

Receptor tyrosine-protein kinase erbB-2 (Homo sapiens), sequence (P04626 whole entry, looked up): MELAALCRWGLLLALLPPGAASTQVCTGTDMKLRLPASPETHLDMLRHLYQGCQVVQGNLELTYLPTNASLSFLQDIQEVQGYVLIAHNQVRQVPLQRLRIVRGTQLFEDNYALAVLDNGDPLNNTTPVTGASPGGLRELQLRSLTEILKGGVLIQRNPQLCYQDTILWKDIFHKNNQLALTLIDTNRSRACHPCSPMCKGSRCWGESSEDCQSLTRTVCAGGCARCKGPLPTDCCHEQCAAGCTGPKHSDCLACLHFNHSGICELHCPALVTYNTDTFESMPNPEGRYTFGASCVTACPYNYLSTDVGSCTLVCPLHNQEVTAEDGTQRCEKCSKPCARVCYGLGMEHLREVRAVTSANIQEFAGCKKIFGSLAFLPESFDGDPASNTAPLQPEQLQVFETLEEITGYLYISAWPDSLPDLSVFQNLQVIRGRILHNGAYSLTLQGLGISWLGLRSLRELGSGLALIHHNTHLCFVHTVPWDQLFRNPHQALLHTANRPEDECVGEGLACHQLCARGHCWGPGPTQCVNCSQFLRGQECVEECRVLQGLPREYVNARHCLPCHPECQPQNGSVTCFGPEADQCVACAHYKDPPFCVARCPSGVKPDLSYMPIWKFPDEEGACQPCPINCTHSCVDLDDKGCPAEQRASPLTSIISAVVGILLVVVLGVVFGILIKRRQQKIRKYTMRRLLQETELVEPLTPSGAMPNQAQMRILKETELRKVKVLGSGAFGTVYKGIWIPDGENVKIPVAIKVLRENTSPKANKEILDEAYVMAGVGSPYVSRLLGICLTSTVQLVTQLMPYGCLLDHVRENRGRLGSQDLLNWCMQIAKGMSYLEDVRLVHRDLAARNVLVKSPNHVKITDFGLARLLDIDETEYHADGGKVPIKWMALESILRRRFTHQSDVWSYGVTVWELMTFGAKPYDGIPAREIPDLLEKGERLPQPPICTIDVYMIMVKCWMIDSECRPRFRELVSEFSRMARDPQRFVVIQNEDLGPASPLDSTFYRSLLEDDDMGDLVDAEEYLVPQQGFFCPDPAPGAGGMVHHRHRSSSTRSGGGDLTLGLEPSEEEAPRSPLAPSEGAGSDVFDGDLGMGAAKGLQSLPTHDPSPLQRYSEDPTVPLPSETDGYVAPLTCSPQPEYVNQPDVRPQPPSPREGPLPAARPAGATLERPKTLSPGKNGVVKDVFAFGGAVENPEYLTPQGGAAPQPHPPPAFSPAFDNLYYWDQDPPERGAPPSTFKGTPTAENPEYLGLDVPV

| Compound | viability [1] [%] | Her2 level [2] | viability [3] | viability [4] | viability [5] | differential viability (reversal) ([6]; H69AR cells + 2 uM doxorubicin) | viability [6, 16] [%] | viability [6, 17] [%] | inhibition [7] | inhibition [8] | growth inhibition [9] | growth inhibition [10] | viability increase [11] | viability [12] | viability [13] | inhibition [14] | RAM network inhibition [15] |
| --- | --- | --- | --- | --- | --- | --- | --- | --- | --- | --- | --- | --- | --- | --- | --- | --- | --- |
| CCCCN(CCCC)CCn1cnc2c([nH]c3ccc(OC)cc32)c1=O | 76 | 90.5% (inactive) | 76% (inactive) | 121% (inactive) | 80.2% (inactive) | -12.8% (inactive) | 92.9 | 80.2 | -1.67% (inactive) | 2.17% (inactive) | -6.29% (inactive) | 3.9% (inactive) | -3.78% (inactive) | 82.8% (inactive) | 86.2% (inactive) | 0.545% (inactive) | 2.03% (inactive) |
| CNC(=O)c1ccccc1NC(=O)c1c(O)c2c([nH]c1=O)CCCC2 | 112 | 79% (inactive) | 112% (inactive) | 98.9% (inactive) | 109% (inactive) | 8.66% (inactive) | 99.9 | 109 | -1.71% (inactive) | 0.48% (inactive) | -17.1% (inactive) | -10.1% (inactive) | -2.56% (inactive) | 88.9% (inactive) | 94.5% (inactive) | 1.7% (inactive) | 3.36% (inactive) |
| CC(NC(=O)C1CC1)C(c1cccs1)N1CCN(c2ccccc2)CC1 (stereo not given) | 95.5 | 96% (inactive) | 95.5% (inactive) | 105% (inactive) | 89.5% (inactive) | -4.32% (inactive) | 93.8 | 89.5 | -4.13% (inactive) | -5.57% (inactive) | -6.42% (inactive) | 6.87% (inactive) | 0.65% (inactive) | 92% (inactive) | 93.2% (inactive) | 2.08% (inactive) | -0.26% (inactive) |
| CC1=C(C(N)=O)C(c2ccccn2)n2nc(-c3ccccc3Cl)nc2N1 (stereo not given) | 98 | 114% (inactive) | 98% (inactive) | 103% (inactive) | 91.6% (inactive) | 6.15% (inactive) | 85.4 | 91.6 | -2% (inactive) | -4.17% (inactive) | -13.8% (inactive) | -3.02% (inactive) | -2.25% (inactive) | 101% (inactive) | 91.7% (inactive) | 1% (inactive) | 3.22% (inactive) |
| CCCCCn1c(=O)[nH]c2cc(C(=O)NCCCN3CCCCC3)ccc2c1=O | 76 | 74.5% (inactive) | 76% (inactive) | 86.5% (inactive) | 88.7% (inactive) | 6.66% (inactive) | 82 | 88.7 | -6.76% (inactive) | 5.33% (inactive) | -6.6% (inactive) | 6.35% (inactive) | -2.74% (inactive) | 75.1% (inactive) | 77.5% (inactive) | -0.475% (inactive) | 0.41% (inactive) |
| CSCCC(N=CC1=C(O)CC(C)(C)CC1=O)C(=O)O (stereo not given) | 100 | 139% (inactive) | 100% (inactive) | 99.4% (inactive) | 87.2% (inactive) | -2.07% (inactive) | 89.3 | 87.2 | -3.21% (inactive) | -6% (inactive) | 1.4% (inactive) | 1.57% (inactive) | 0.34% (inactive) | 93.9% (inactive) | 99.9% (inactive) | 0.65% (inactive) | 4.91% (inactive) |
| CC1CC(NC(=O)c2cnc3n(c2=O)CCS3)CC(C)(C)C1 (stereo not given) | 83.5 | 108% (inactive) | 83.5% (inactive) | 85.8% (inactive) | 91.7% (inactive) | 6.09% (inactive) | 85.6 | 91.7 | -4.13% (inactive) | -3% (inactive) | -8.98% (inactive) | -8.4% (inactive) | -0.41% (inactive) | 99% (inactive) | 90% (inactive) | 0.545% (inactive) | 0.68% (inactive) |
| CC(=O)c1ccc(NC(=O)C2CCN(S(=O)(=O)c3cccc4cccnc34)CC2)cc1 | 97.5 | 117% (inactive) | 97.5% (inactive) | 100% (inactive) | 84.3% (inactive) | -5.16% (inactive) | 89.4 | 84.3 | -2.67% (inactive) | -5% (inactive) | -5.1% (inactive) | -5.57% (inactive) | -1.12% (inactive) | 107% (inactive) | 99.8% (inactive) | 1.35% (inactive) | 8.91% (inactive) |
| CCN1CCCC1CNC(=O)c1cc2c(=O)n(C)c3ccccc3c2n1C (stereo not given) | 87 | 86.5% (inactive) | 87% (inactive) | 74.7% (inactive) | 87.8% (inactive) | 7.05% (inactive) | 80.8 | 87.8 | -0.4% (inactive) | 15.9% (inactive) | -1.93% (inactive) | -3.33% (inactive) | -5.23% (inactive) | 67.5% (inactive) | 66.2% (inactive) | 1.1% (inactive) | 2% (inactive) |
| COC(=O)CSC1=NS(=O)(=O)c2ccccc21 | 143 | 92% (inactive) | 143% (inactive) | 60% (inactive) | 62.6% (inactive) | -26.7% (inactive) | 89.3 | 62.6 | -7.43% (inactive) | -2.3% (inactive) | 94.3% (active) | 98.3% (active) | -0.32% (inactive) | 99.4% (inactive) | 96.4% (inactive) | -0.34% (inactive) | -1.77% (inactive) |
